The campaign covered roughly 65,000 compounds. About 2,100 (3.2%) showed an effect of 50% or more. The median lay at about -52%. The entries come from a sample that favours strong results as a whole.
The molecules below were run on Plasmodium falciparum (assay: Screen against P. falciparum Asexual Blood Stage (ABS), at 5uM). Conditions: tested at 5 uM.
Format: functional, Dd2

Row | SMILES | INHIBITION
1 | CC(C)NC(=O)CCN1CCCC1c1cccc2c1OCCO2 (stereo not drawn) | 53.4%
2 | CN1CCN(C(CNC(=O)CCn2cccn2)c2cccs2)CC1 (stereo not drawn) | -29.5%
3 | CN(C)c1cc(C(=O)N2CCCCC2Cn2cccn2)ccn1 (stereo not drawn) | -202%
4 | CCc1ccc(C2CC(=O)Nc3c2c(=O)[nH]n3C(C)C)cc1 (stereo not drawn) | -113%
5 | Cc1nc(CNC(=O)c2ccc3c(c2)nc(N2CCOCC2)n3C)cs1 | -33.8%
6 | COc1cccc(C(NCc2ccc(SC)cc2)c2nccn2C)c1 (stereo not drawn) | 65.5%
7 | COCCN(Cc1sccc1C)C(=O)COc1ccccc1O | -65.9%
8 | CC(C)(CNC1CCCN(Cc2ccccn2)C1)CN1CCOCC1 (stereo not drawn) | -82.2%
9 | Cc1nc(N2CCOCC2)nc2c1CCN(Cc1ccsc1)CC2 | -79.9%
10 | c1coc(-c2nc(CN3CCCC(Cn4cncn4)C3)cs2)c1 (stereo not drawn) | -19.5%
11 | CC(CN1CCCC1=O)NC(=O)Nc1ccccc1Cn1cccn1 (stereo not drawn) | -4.06%
12 | CC(C)(C)OC(=O)NCCc1csc(N2CCCC2)n1 | -50.6%
13 | Cc1noc(C)c1CN1CCO[C@H]2CN(Cc3cccc(F)c3)C[C@H]21 | -32.1%
14 | CC(C)CCc1nc(CNCC2CCCN2c2cccnn2)cs1 (stereo not drawn) | 67.4%
15 | Cc1c[nH]nc1C1CCCCN1C(=O)CCn1nccc1C (stereo not drawn) | -97%
16 | CCCS(=O)(=O)N1CCC(NC(=O)c2cc3ccccc3s2)CC1 | 7.92%
17 | CN(Cc1ccco1)[C@@H]1CN(Cc2cnn(C)c2)[C@@H]2CCCO[C@H]12 | 27.3%
18 | CCc1noc(C2CCCCN2C(=O)c2cc(C)oc2C)n1 (stereo not drawn) | -14.9%
19 | Cc1noc(C)c1CN1CCC[C@]2(C[C@@H](Oc3ccccn3)CO2)C1 | -61.7%
20 | CCc1[nH]c2c(CNc3cnccn3)cc(F)cc2c1C | -64.1%
21 | c1cc(CN2CCCC3(COCCN(Cc4c[nH]nn4)C3)C2)cs1 (stereo not drawn) | 27.7%
22 | CCC(NC(=O)NCc1cccc(N(C)C)n1)c1nccs1 (stereo not drawn) | -84.7%
23 | NCC1CN(c2nc(-c3ccccc3)nc3c2CCNCC3)CCO1 (stereo not drawn) | 69.5%
24 | Cc1cc(C)n(CC(C)NC(=O)NCc2c(C)cc(C)[nH]c2=O)n1 (stereo not drawn) | -51.8%
25 | CN(C)C(=O)CN1CCCCC1c1nc(N)ncc1-c1ccccc1 (stereo not drawn) | -40.8%
26 | CN(C)C(=O)CN1CCc2ncnc(NC3CCC3)c2CC1 | -76.8%

Row | SMILES | INHIBITION
27 | c1cnnc(N2CCCC(NCc3nnc(-c4ccco4)o3)C2)c1 (stereo not drawn) | -31.5%
28 | CCN1C(=O)CC(c2ccccc2)C12CCN(CC1CCOCC1)CC2 (stereo not drawn) | 50.3%
29 | c1ccc(OCC2CC3(CCN(CC4CCOCC4)CC3)CO2)nc1 (stereo not drawn) | -83.4%
30 | CC(C)(C)c1cc(C(=O)NCCN2CCCS2(=O)=O)[nH]n1 | 34.4%
31 | Cc1ccc(CN(Cc2ccncc2)C2CCN(C)CC2)s1 | 34.9%
32 | C=Cn1ncc(CN2C[C@@H]3CCCN3C[C@@H]2Cc2ccccc2)c1C | 25.8%
33 | Cc1ccc2cccc(S(=O)(=O)N(C)CC3CCN(C)C3)c2n1 (stereo not drawn) | 37.8%
34 | Cc1ccc(CN(C)CC2(O)CCCN(C)C2)o1 (stereo not drawn) | 54.2%
35 | Fc1ccc(-n2cccn2)c(CN2CCCCC2CCn2ccnc2)c1 (stereo not drawn) | 7.69%
36 | Cc1nc(Cc2ccccc2)nc2sc(C(=O)O)c(C)c12 | -62.8%
37 | CS(=O)(=O)NCCCN1CCCC1c1ccccc1 (stereo not drawn) | -93.1%
38 | CNS(=O)(=O)CCCN1CCCN(Cc2ccccc2)CC1C (stereo not drawn) | 59.7%
39 | Cc1ccc(NC2CCN(C(=O)c3ccc(F)cc3Cl)CC2)nn1 | -116%
40 | COc1ccccc1NC(=O)CC(C)NCCc1sc(C)nc1C (stereo not drawn) | 22.2%
41 | CSc1nccc(N2CCC(NCc3nc(C)cc(C)n3)CC2)n1 | -119%
42 | O=C(Nc1cccc(N2CCOCC2)c1)N[C@H](CO)c1ccccc1 | -104%
43 | Fc1cccc(-n2ccc(CN3CCCCC3Cn3cncn3)n2)c1 (stereo not drawn) | -44.8%
44 | COCCOCC1(CNCc2cccc(OC)c2)C[C@@H](O)[C@@H](O)C1 (stereo partly drawn) | -11.2%
45 | Cc1cc(NC(=O)CN(c2ccccc2)C(C)C)on1 | -5.31%
46 | O=C(O)c1ccnc(SCC(F)(F)F)c1 | -13.4%
47 | CCCc1nc(N2CCN(Cc3ccccn3)CC2)c2cnn(C)c2n1 | 19.2%
48 | CC1(C)CC(N(Cc2ccccc2)Cc2c[nH]cn2)CC(C)(C)N1 | 20.7%
49 | CCn1ncc2c(C(F)(F)F)cc(-c3ccn(C)n3)nc21 | -88%
50 | COc1cc(CNCc2ccnc(N3CCOCC3)c2)cc(OC)c1 | -50.4%
51 | CN(C)C(CNS(=O)(=O)c1cc(F)ccc1F)c1cccn1C (stereo not drawn) | 54.6%
52 | Cc1cc(N[C@H]2CN(CC(C)(C)N3CCOCC3)C[C@@H]2C2CC2)ncn1 | 48.9%

Row | SMILES | INHIBITION
53 | Cn1cccc1C(=O)N1CCC2(CCN2c2ncccn2)C1 (stereo not drawn) | -28.5%
54 | Cc1nc(O)cc(C2CCN(Cc3cccc(F)c3F)C2)n1 (stereo not drawn) | -81.4%
55 | Cc1ccc(CN2CC[C@@H]3OCCN(Cc4ccncc4)[C@H]3CC2)s1 | 34.9%
56 | CCCS(=O)(=O)N1CCC2(CC1)CN(C(=O)N(C)C)c1ccccc12 | -7.36%
57 | CCC(CN1CCCCC1)NC(=O)C1(c2ccc(F)cc2)CC1 (stereo not drawn) | 70%
58 | O=C(CCc1ccsc1)NCC1CCN(Cc2cccs2)CC1 | 59.5%
59 | O=C(NC1CCC1)[C@H]1CCS(=O)(=O)[C@@H]2CN(CCc3ccccc3)C[C@H]12 | -96.2%
60 | NC(=O)C1CCN(C(=O)c2ccc(OCc3cscn3)cc2)CC1 | -12.2%
61 | CCO[C@H]1C[C@@H](O)C12CCN(C1CCN(c3ccccc3C)CC1)CC2 | 10.7%
62 | Cn1ccnc1CN1CCC2(CC(=O)N(c3ccsc3)C2)C1 (stereo not drawn) | -95.1%
63 | Cc1ccc(=O)n(CC2(O)CCN(Cc3c(F)cccc3F)CC2)n1 | -42.4%
64 | c1cnn(CC2CN(Cc3csc(C4CCCCC4)n3)CCO2)c1 (stereo not drawn) | -70%
65 | CC1CCN(CCCNS(=O)(=O)Cc2ccccc2F)CC1 | 28.5%
66 | O=C(O)CNc1cc(-c2nccnc2N2CCCC2)c2cc[nH]c2n1 | -6.02%
67 | Cc1cc(-c2cnc(N3CCNC(=O)C3)nc2-c2ccncc2)on1 | -43.2%
68 | O=C(c1cc(-c2ccn(CC3CC3)n2)n2ccccc12)N1CCOCC1 | 69.5%
69 | OCC1(Cc2ccccc2F)CCCN(c2ccc3ccccc3n2)C1 (stereo not drawn) | -37.1%
70 | CCc1ccc(S(=O)(=O)NCC2CCN(c3cnccn3)CC2)s1 | -103%
71 | O=S1(=O)CCC(CNS(=O)(=O)N2CCc3ccccc3C2)C1 (stereo not drawn) | -114%
72 | CN(CC(=O)Nc1cccnc1)C1CCCN(c2cccnn2)C1 (stereo not drawn) | 8.25%
73 | CCN1C[C@H]2[C@@H](C1)N(S(=O)(=O)c1ccccc1)CC[C@H]2OC | 62.8%
74 | CC(C)CSCCCNC(=O)C1CCC1 | -47.5%
75 | CC(CNC1CCN(Cc2ccncc2)CC1)c1ccc(F)cc1F (stereo not drawn) | 70%
76 | CC(C)c1cc(C(=O)NCCc2nc3c(s2)CCC3)n(C)n1 | -63.4%
77 | Cc1cnc(C(=O)N2CCC3(CCN3Cc3ccc(F)cc3)C2)cn1 (stereo not drawn) | -60.5%
78 | CCN1CCCC(O)(c2nc(C)c(CCOc3ccc(F)cc3)s2)CC1 (stereo not drawn) | 23.9%

Row | SMILES | INHIBITION
79 | CC(C)n1c(C2CCCN(CCS(C)(=O)=O)C2)nc2ccccc21 (stereo not drawn) | -69.9%
80 | CN1C(=O)CC[C@@H]2[C@H]1CCN2S(=O)(=O)c1cccs1 | 47.1%
81 | COc1ccc(-c2nc(C)cc(SCC(N)=O)n2)cc1 | -104%
82 | c1cc(-c2ccc3c(c2)CCC32CCN(c3nncs3)CC2)co1 | 3.66%
83 | c1ncc(Nc2nccc(C3CCCCN3CC3CCCCC3)n2)cn1 (stereo not drawn) | 52%
84 | COCCNC(=O)Nc1cccc2c1CCN(S(C)(=O)=O)C2 | -3.2%
85 | COc1ccccc1NC(=O)CC(C)NCc1scnc1C (stereo not drawn) | -27.4%
86 | CC(Nc1ccc(C#N)cc1F)c1cccc(S(N)(=O)=O)c1 (stereo not drawn) | -49.5%
87 | c1ccc(-c2nc(CN3CCCC3Cn3cncn3)co2)cc1 (stereo not drawn) | -69.1%
88 | O=C(NC1CCC1)[C@@H]1C[C@@H]2CCN(Cc3cccs3)C[C@@H]2O1 | -168%
89 | COc1ccc(CC(=O)N2CCCC(n3nc(C)cc3C)C2)cc1 (stereo not drawn) | -9.14%
90 | Cc1ccc2[nH]c(CN3CC[C@@H](N4CCN(C)CC4)[C@H](O)C3)c(C)c2c1 | -41.6%
91 | COc1ccc(CN2CCC(C(N)=O)C2)c(Br)c1OC (stereo not drawn) | -93.4%
92 | Cn1c(=O)c2c(n3ncnc13)NC(=O)CC2c1ccc(F)cc1 (stereo not drawn) | -53.6%
93 | COc1ccc(-n2ccc(CNCc3ccc(OC)c(O)c3)n2)cc1 | -17.9%
94 | Cc1nc(CN2CCCC2Cn2cccn2)nc2ccccc12 (stereo not drawn) | 55.5%
95 | CCc1ccc(C(C)NC(=O)CN(C)Cc2ccc(C)o2)cc1 (stereo not drawn) | 13.3%
96 | COc1ccc(Cn2c(C3CCNCC3)cc3cccnc32)cc1 | 66.9%
97 | O=C1N(Cc2cccc(F)c2)CCC12CCCN(c1ncc(F)cn1)C2 (stereo not drawn) | -95.8%
98 | O=C(O)c1ccccc1CN1CCC2(Cc3ccccc3CNC2=O)C1 (stereo not drawn) | -111%
99 | COc1ccccc1-c1ncc(CN2CCCC(CCC(N)=O)C2)s1 (stereo not drawn) | -43.7%
100 | CC(C)(C)n1ncc2c(=O)[nH]c(N3CCC4(CCCCC4)C3)nc21 | 52.6%
101 | CN1CCCC1CCn1ccnc1-c1nc(-c2ccccc2)no1 (stereo not drawn) | 57.6%
102 | CN(Cc1cccnc1)C(CO)c1cccc(Br)c1 (stereo not drawn) | -135%
103 | NC(=O)C1CCN(c2nc3nccc(-c4cccnc4)c3c(=O)[nH]2)CC1 | -16.2%
